High-throughput results from PubChem BioAssay.
Casp6 inh = blocks human caspase-6 cleavage activity; P55212; AID 686996; 0.53% of 350,000 active; purified caspase-6, Z-VEID-R110 cleavage fluorescence; inhibition, % at 12.5 µM;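 active = mean inhibition across replicates at least about 35%, with every replicate also reaching that limit, limit read from the data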;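 also: 0% = median of neutral control wells and 100% = no fluorescence left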
Target sequence (P55212 24-179 limits assumed): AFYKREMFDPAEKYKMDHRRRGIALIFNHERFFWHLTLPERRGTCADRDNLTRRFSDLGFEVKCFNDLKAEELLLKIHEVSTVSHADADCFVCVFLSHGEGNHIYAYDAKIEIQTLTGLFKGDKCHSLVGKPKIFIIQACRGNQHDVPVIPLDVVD
Target sequence (P55212 194-293 limits assumed): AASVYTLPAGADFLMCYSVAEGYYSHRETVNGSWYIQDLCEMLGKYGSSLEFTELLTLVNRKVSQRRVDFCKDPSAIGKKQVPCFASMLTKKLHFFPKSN
FGF22 binding = shifts melting point of recombinant human FGF22; recombinant FGF22 thermal shift, SYPRO orange fluorescence; percent of sucrose octasulfate shift, DMSO zero; activity (Tm shift, normalised), % at 9.99 µM; AID 651658; 1.5% of 340,000 active; Q9HCT0;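 active = mean Tm shift, scaled 0 neutral to 100 positive control, at about 1.3% or above, every replicate too, limit read from the data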
Target sequence (Q9HCT0 whole entry, looked up): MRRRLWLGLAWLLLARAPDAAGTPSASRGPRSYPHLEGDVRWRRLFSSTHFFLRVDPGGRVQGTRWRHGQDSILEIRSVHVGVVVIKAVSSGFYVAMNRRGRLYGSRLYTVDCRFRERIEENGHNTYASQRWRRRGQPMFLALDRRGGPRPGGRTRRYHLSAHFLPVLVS
ERAP1 inh = blocks human ERAP1 aminopeptidase activity; recombinant ERAP1, Leu-AMC fluorescence, 60 min; Q9NZ08; inhibition, % at 10.7 µM; 0.15% of 340,000 active;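 active = mean replicate inhibition of at least 30%, or all replicates individually reaching that 30% level; inactive = mean below 30% and not every replicate reaching it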;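 also: 0% = neutral control wells and 100% = L-leucinethiol positive control wells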
SIRT5 inh = sirtuin-5 (human) deacylase inhibition | Purified SirT5, succinyl-peptide AMC, trypsin-coupled fluorescence | 1.1% of 330,000 active | inhibition, % at 15 µM | Q9NXA8; in the data active = inhibition above about 15%
GSIS activator = GLuc luminescence reporter in INS-1E cells, primary screen for activators of glucose-dependent secretion of insulin; INS-1E GLuc reporter insulin secretion, 2-3 h; activation, % at 16.6 µM; 0.61% of 370,000 active; AID 743287;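 active = lowest replicate activation of at least 40%, so every replicate reaches that level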;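 also: 0% = median of neutral control wells and 100% = median of IBMX positive control wells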
Active calls of the source: *. In the library only some 3.3% were active in any assay of this set; here they are far more common.

Screening Cn1c(CCC(=O)Nc2cc(S(C)(=O)=O)ccc2Cl)nc2cc(S(=O)(=O)N3CCOCC3)ccc21 returned Casp6 inh -1, FGF22 binding 0, ERAP1 inh 63*, SIRT5 inh 7 and GSIS activator 9.
`OC[C@H]1[C@H](c2ccc(C#CC3(O)CCCC3)cc2)[C@H]2CN(Cc3cncnc3)CCCCN21` gave Casp6 inh 1, FGF22 binding 0, ERAP1 inh -4, SIRT5 inh 21* and GSIS activator 3.
CCOc1cccc(C(=O)NC2CCCCC2)c1 was read as Casp6 inh -2, FGF22 binding 0, ERAP1 inh -2, SIRT5 inh 22* and GSIS activator 10.
Screening CCc1nnc(NC(=O)c2cc([N+](=O)[O-])ccc2N2CCOCC2)s1 returned Casp6 inh -1, FGF22 binding 0, ERAP1 inh -2, SIRT5 inh -10 and GSIS activator 19.
`O=C(c1ccc(Cl)cc1)C1CCCN(C(=O)c2csnn2)C1` (centres undefined) gave Casp6 inh 2, FGF22 binding 0, ERAP1 inh 0, SIRT5 inh 112* and GSIS activator 4.
For C=CCNC(=O)[C@H]1[C@@H]2C(=O)O[C@@H](c3ccccc3)[C@@H](c3ccccc3)N2[C@@H](c2ccc(O)cc2)[C@]12C(=O)N(C(=O)OCCOC)c1ccc(C#CCC(C(=O)OC)C(=O)OC)cc12 the results were Casp6 inh 0, FGF22 binding 18*, ERAP1 inh 4 and SIRT5 inh 2.
`N/C(=N\OC(=O)c1cc(Br)ccc1Cl)c1ccccn1` gave Casp6 inh -1, FGF22 binding 43*, ERAP1 inh 4, SIRT5 inh 1 and GSIS activator 22.
For C[C@H](CO)N1C[C@H](C)[C@@H](CN(C)Cc2ccccc2)Oc2ccc(N(C)C)cc2C1=O the results were Casp6 inh 2, FGF22 binding 0, ERAP1 inh 0, SIRT5 inh 21* and GSIS activator 22.
Screening O=C(c1cc2cc([N+](=O)[O-])ccc2oc1=O)N1CCOCC1 returned Casp6 inh -2, FGF22 binding 43*, ERAP1 inh -8, SIRT5 inh 0 and GSIS activator -2.
For C[C@@H]1CCCCO[C@@H](CN(C)Cc2ccncc2)[C@H](C)CN([C@H](C)CO)C(=O)c2cc(NC(=O)CCCN(C)C)ccc2O1 the results were GSIS activator 9.
O=C(O)CCCC(=O)OCCCc1cc2ccccc2c(=O)o1 was read as Casp6 inh 37*, FGF22 binding 1, ERAP1 inh 0 and GSIS activator 7.
COc1ccc(Cl)cc1NC(=O)CN(C)CC(=O)Nc1ccc(Br)cc1 was read as Casp6 inh -8, FGF22 binding 0, ERAP1 inh -3, SIRT5 inh -5 and GSIS activator -13.
Screening COCC(=O)Nc1ccc2c(c1)OC[C@@H](C)N(Cc1cncnc1)C[C@H](C)[C@H](OC)CN(C)C2=O returned GSIS activator 20.
`CCN(c1ccccc1)S(=O)(=O)c1ccc(OC)c(OC)c1` gave Casp6 inh -3, FGF22 binding 0, ERAP1 inh -4, SIRT5 inh -3 and GSIS activator 55*.
For COCC(=O)N1[C@H](CO)[C@H](c2ccccc2-c2ccccc2)[C@@H]1C#N the results were Casp6 inh 0, FGF22 binding 0, ERAP1 inh 2, SIRT5 inh -2 and GSIS activator 11.
`COC(=O)c1cc2ccccc2c([N+](=O)[O-])c1O` gave Casp6 inh 1, FGF22 binding 0, ERAP1 inh 1, SIRT5 inh 1 and GSIS activator 55*.
`Cc1cc(/C=C/C(=O)O)c(C)n1-c1ccc(Cl)cc1` gave Casp6 inh 9, FGF22 binding 42, ERAP1 inh 6 and SIRT5 inh 1.
CCCn1c(N)c(C(=O)CN2CCN(S(=O)(=O)c3cccc(Cl)c3)CC2)c(=O)[nH]c1=O was read as Casp6 inh 41*, FGF22 binding 0, ERAP1 inh 0, SIRT5 inh -4 and GSIS activator 10.
For Nc1ncnc2c1ncn2[C@@H]1O[C@H](CO)[C@@H](O)[C@@H]1O the results were Casp6 inh -5, FGF22 binding 0, ERAP1 inh 1, SIRT5 inh 0 and GSIS activator 2.
`O=C(CSc1nnnn1-c1ccc(O)cc1)NC1CCCCC1` gave Casp6 inh -4, FGF22 binding 0, ERAP1 inh -2, SIRT5 inh 1 and GSIS activator -2.
COc1ccc2[nH]c(=O)c(CN(CC3CCCO3)S(=O)(=O)c3ccccc3F)cc2c1 (centres undefined) was read as Casp6 inh -1, FGF22 binding 1, ERAP1 inh -1, SIRT5 inh -2 and GSIS activator 11.
Screening C[C@@H]1CN([C@@H](C)CO)S(=O)(=O)c2ccc(C#CC3CC3)cc2O[C@H]1CN(C)C(=O)c1ccccc1 returned Casp6 inh 1, FGF22 binding 0, ERAP1 inh 2, SIRT5 inh 9 and GSIS activator -19.
For COc1ccc(CNC(=O)C(C)OC(=O)CCN2C(=O)C3CC=CCC3C2=O)cc1 (centres undefined) the results were Casp6 inh 3, ERAP1 inh 2, SIRT5 inh -4 and GSIS activator 1.
Screening Cc1[nH]c2ccccc2c1C1=CC(=O)C=CC1=O returned Casp6 inh 4, FGF22 binding 0, ERAP1 inh 78*, SIRT5 inh -3 and GSIS activator 114.
`C[C@@H]1CCCCO[C@H](CN(C)C(=O)c2ccncc2)[C@H](C)CN([C@@H](C)CO)C(=O)c2cc(NS(=O)(=O)c3ccccc3)ccc2O1` gave Casp6 inh 0, FGF22 binding 0, ERAP1 inh 2, SIRT5 inh -1 and GSIS activator 0.
For CCOC(=O)C1=C(C)NC(C)=C(C(=O)OCC)C1C(=O)OCC(=O)N1CCC(C)CC1 the results were Casp6 inh -2, FGF22 binding 43* and ERAP1 inh -1.
C[C@@H]1CN([C@@H](C)CO)C(=O)c2cc(NC(=O)Cc3ccccc3)ccc2O[C@@H]1CN(C)Cc1ccc(C(=O)O)cc1 was read as Casp6 inh 2, FGF22 binding 0, ERAP1 inh 3, SIRT5 inh -6 and GSIS activator 6.
For N/C(Cc1cccc2ccccc12)=N\OC(=O)c1ccc2c(c1)OCO2 the results were Casp6 inh -1, FGF22 binding 44*, ERAP1 inh 0, SIRT5 inh -1 and GSIS activator 7.
Screening CN1CCn2cnc(C(=O)N[C@@H](Cc3ccccc3)C(=O)OC(C)(C)C)c2C1=O returned Casp6 inh -8, FGF22 binding 44*, ERAP1 inh 2 and GSIS activator -11.
`O=C1CCCC(O)=C1N=Nc1ccc(C(=O)O)cc1` gave Casp6 inh 38*, FGF22 binding 0, ERAP1 inh 25, SIRT5 inh 33* and GSIS activator -18.
`O=C(CNC(=O)c1ccccc1Br)N/N=C/c1ccccc1O` gave Casp6 inh -2, FGF22 binding 43*, ERAP1 inh 1, SIRT5 inh 0 and GSIS activator -6.
